Screening data (PubChem)
PLK1 PBD inh: Plk1 polo box domain binding inhibitors, primary screen, biochemical, fluorescence polarization | Serine/threonine-protein kinase PLK1 (Homo sapiens), P53350 | Plk1 PBD phosphopeptide binding | inhibition, %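 (tested at about 20 µM)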 | 97,000 compounds, 0.13% hits | AID 693, 2007; in the data active = inhibition above about 34%, passing the limit was not always enough
Pyk2 oligo antag: antagonists of Pyk2 self-association, primary screen, Q293 cells, FERM NanoBiT luminescence, HTS; Protein-tyrosine kinase 2-beta (Homo sapiens), Q14289; stronger effect = lower value; z-score (the deposit names both 25 µM and 10 µM); 99,000 compounds, 0.83% hits; AID 1347419, 2020;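 active = Z-score of -3 or lower, scaled per plate to the spread of control and sample wells; inactive = z-score above -3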;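 note: negative z-score means lost luminescence so less FERM oligomerization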
hDAT+cocaine: changed hDAT dopamine uptake under cocaine IC80, either direction, primary screen, cocaine antagonist project, cell-based, LLC-PK1 hDAT, [14C]-dopamine uptake, MLSMR. 110,000 compounds, 1.3% hits. B-score at 10 µM. AID 449768, 2010. LLC-PK1 hDAT cells, [14C]-dopamine uptake with cocaine IC80; actives deviate in either direction. Sodium-dependent dopamine transporter (Homo sapiens), Q01959;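 active = Z score or B-score, a plate-position-corrected score, falls beyond the plate's 99.7% confidence bounds, in either direction; inactive = both scores lie inside the 99.7% bounds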;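 note: scored against the spread of the other compound wells on the same plate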
PLK1 inh: human PLK1 kinase inhibitors, primary screen, biochemical, TR-FRET | Serine/threonine-protein kinase PLK1 (Homo sapiens), P53350 | 97,000 compounds, 0.53% hits | recombinant PLK1 kinase, TR-FRET peptide phosphorylation | inhibition, % at 10 µM | AID 619, 2007;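 active = inhibition of 50% or more in the single-concentration screen; inactive = inhibition below 50%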;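 note: 0% = DMSO max control and 100% = H-89 dihydrochloride min control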
Cav32 inh: Cav3.2 calcium influx blockers – cell-based, Fluo-4 calcium fluorescence, FDSS, MLSMR library, primary screen | B-score at 10 µM | Cav3.2-expressing cells; stronger effect = lower value | 100,000 compounds, 4% hits | Voltage-dependent T-type calcium channel subunit alpha-1H (Homo sapiens), O95180;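 active = single-dose well whose peak fluorescence ratio is a statistical outlier from its plate by either plate-standardised score or position-corrected B-score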
SDO1 yeast rescue: growth rescue of sdo1-depleted yeast, primary screen, S. cerevisiae, bone marrow failure model. S. cerevisiae sdo1-depleted JHY4D growth rescue, OD600 30 h; stronger effect = higher value; pdr5 snq2 efflux-pump mutant strain. z-score at 10 µM. 140,000 compounds, 0.21% hits;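 active = z-score above 3 at both the 24 hr and the 30 hr optical density reads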;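 note: z-score against mean and SD of all compound wells on the same plate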
* hit, by the source's call; . = no result given. This is a sample that favours compounds with a hit; in the whole collection about 4.7% have one here.

SMILES | PLK1 PBD inh | Pyk2 oligo antag | hDAT+cocaine | PLK1 inh | Cav32 inh | SDO1 yeast rescue
Cc1cc2cc(CN(Cc3ccco3)C(=O)C3CCCCC3)c(=O)[nH]c2cc1C | 9 | 0.16 | 0.14 | -52 | -9.3* | 0.01
CCOC(=O)CCC(NC(=O)CCCCCCCC(=O)NC(CCC(=O)OCC)C(=O)OCC)C(=O)OCC (stereo not given) | . | . | . | . | . | 0.7
Cc1cccc(N2CCN(C(=O)c3cc4c(=O)n(C)c5ccccc5c4n3C)CC2C)c1 (stereo not given) | -12 | . | 0.068 | -12 | -4.4* | -1.3
CCCCN(CCCC)S(=O)(=O)c1ccc(SCC(=O)OCC)c([N+](=O)[O-])c1 | -7 | -1.2 | -0.23 | -7 | -3.1* | -0.66
Cc1cccc(NC(=O)Nc2ccc(C#N)cc2)n1 | . | . | -0.24 | . | 0.61 | 0.74
O=C1Nc2ccccc2C12OCC(COc1ccc(Cl)cc1)O2 (stereo not given) | -18 | -0.88 | 1 | -12 | -5.4* | -0.64
O=C(O)COc1ccc(/C=N/n2cnc3scc(-c4cccs4)c3c2=O)cc1 | . | . | . | . | . | -0.03
COc1ccc(/C=C/C(=O)c2ccccc2)cc1COc1ccccc1F | -19 | -0.1 | -0.52 | 4 | -4.2* | 0.75
c1ccc(OCc2nn3c(-c4ccccn4)nnc3s2)cc1 | 18 | 0.97 | -9.4* | -6 | -0.76 | -0.69
O=C(Nc1ccn(Cc2c(F)c(F)cc(F)c2F)n1)c1ccc(COc2cc(Cl)ccc2Cl)o1 | 16 | 0.16 | -0.48 | -3 | -2.6 | 0.05
CC(C)COc1ccc(CNC(=S)NCc2ccccc2)cc1 | 29 | -1.4 | 1 | -3 | -5.6* | -1.8
Cc1cc(C(=O)Nn2c(-c3ccc(Br)cc3)nc3ccccc3c2=O)ccc1[N+](=O)[O-] | . | . | . | . | . | -0.45
CCOc1cc(CN2CCN(CCOCCO)CC2)ccc1OC | 1 | -0.1 | -2.7* | -6 | 0.59 | 1.3
CCCOc1cc(C)c(Cl)cc1S(=O)(=O)N(CC)CC | 12 | -1.3 | -0.62 | -8 | -3.8* | -0.04
CCCn1c(SCC(=O)Nc2ccccc2N2CCCCC2)nc2c1c(=O)n(C)c(=O)n2C | 1 | -0.59 | 1.1 | -1 | -4.4* | -1.1
COc1ccc(C[C@H]2CN3C(=NC[C@@H]3Cc3ccc(O)cc3)N2CCNC(=O)c2ccc(C)c(Br)c2)cc1 | . | . | -2.5* | . | -1.9 | .
O=C(O)C[C@@H](O)C(=O)O | . | . | 0.42 | . | 0.36 | 1.1
COc1cc(NS(=O)(=O)c2ccc(Br)s2)cc(OC)c1 | 7 | -1.1 | -0.31 | -7 | -5.8* | 0.33
COc1ccc(NC(=O)C2Cc3ccccc3CN2C(=O)c2ccccc2)cn1 (stereo not given) | 9 | 0.11 | 2.9* | -14 | -0.37 | 0.61
CC(C)c1ccc(-c2nc(N3CCCCCC3)nc3n[nH]c(N)c23)cc1 | 15 | -4.3* | . | 5 | 0.13 | 0.5
COc1ccc(NCc2nnc(SCC(=O)Nc3nc(-c4ccccc4)cs3)n2-c2ccccc2)cc1 | . | . | . | . | . | -0.79
CCC(=O)Nc1cc(C(=O)OCc2ccc(C(=O)Oc3ccccc3)cc2)ccc1C | . | . | . | . | . | -0.58
Cc1ccc(C(O)(C(=O)NNc2ccc3ccccc3n2)c2ccc(C)cc2)cc1 | . | . | . | . | . | -0.27
CCC(NC(=O)NCc1ccccc1)(C(F)(F)F)C(F)(F)F | . | . | . | . | . | 1.4
COc1ccc(CNC(=O)C2CC(c3ccc(F)cc3)=NO2)cc1 (stereo not given) | -4 | 0.48 | 0.55 | -4 | -0.59 | -0.54
CCN(CC)C(=O)CSc1nc(N)c(C#N)c(-c2cccs2)c1C#N | 0 | -1.7 | 2 | 4 | -0.033 | -0.85
CCOc1ccccc1N1CCN(C(=O)Nc2cccc(Cl)c2)CC1 | -6 | 0.3 | 0.74 | -5 | -6.1* | -0.93
